In the library only some 31% were active in any assay of this set; here they are far more common.
PLAP activator: activators of human placental alkaline phosphatase; AID 696; activation fold at 20 µM; P05187; purified PLAP enzyme, luminescent substrate read-out; stronger effect = higher value; 96,000 compounds, 1.2% hits; in the data active = activation fold above about 2
Target sequence (P05187 whole entry, looked up): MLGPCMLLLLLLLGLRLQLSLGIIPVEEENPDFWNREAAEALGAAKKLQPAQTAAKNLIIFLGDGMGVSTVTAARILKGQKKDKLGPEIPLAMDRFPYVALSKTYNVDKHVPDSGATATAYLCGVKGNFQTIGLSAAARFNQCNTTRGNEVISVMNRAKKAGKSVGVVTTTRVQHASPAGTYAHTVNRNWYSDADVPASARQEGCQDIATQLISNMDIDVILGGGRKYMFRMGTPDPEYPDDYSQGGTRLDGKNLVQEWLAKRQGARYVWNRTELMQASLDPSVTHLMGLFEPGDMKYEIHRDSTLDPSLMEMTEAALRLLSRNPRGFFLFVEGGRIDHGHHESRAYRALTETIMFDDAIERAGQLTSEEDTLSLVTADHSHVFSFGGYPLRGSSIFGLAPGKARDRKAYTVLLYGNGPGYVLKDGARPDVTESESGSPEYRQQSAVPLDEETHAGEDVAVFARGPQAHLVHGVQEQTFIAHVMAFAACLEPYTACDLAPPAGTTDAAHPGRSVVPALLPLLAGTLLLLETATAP
CYP2C9 activ: increases human cytochrome P450 2C9 activity; activation factor at 5 µM; 96,000 compounds, 1.4% hits; P11712; recombinant CYP2C9, luciferin-H conversion, luminescence; stronger effect = higher value; factor 1 = untreated enzyme, 0 = blocked;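 active = activation factor of 2 or more for CYP2C9 at a 5 µM dose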;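 also: 0 = sulfaphenazole-blocked wells and 1 = vehicle-only wells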
CYP2C9 inhib: inhibitors of human CYP2C9. inhibition, % at 5 µM. P11712. 96,000 compounds, 20% hits. AID 777. CYP2C9 Supersomes, luciferin-H conversion, luminescence;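 active = blocking of liver enzyme CYP2C9 beyond about 50% at 5 µM, limit read from the data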
CYP2C19 inh: inhibitors of human CYP2C19; 96,000 compounds, 21% hits; AID 778; P33261; CYP2C19 Supersomes, luciferin-H EGE luminescence, 30 min; inhibition, % at 5 µM;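 active = CYP2C19 inhibition above a set limit at 5 µM in the primary screen, cut at about 50% in these data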;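 also: plate controls were negative control wells for no effect and 2.5 mM tranylcypromine positive control for full effect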
CYP2C19 activ: cytochrome P450 2C19 (human) activation | 96,000 tested, under 10 active | recombinant CYP2C19, luciferin-H EGE luminescence; stronger effect = higher value; 0 = fully inhibited enzyme, 1 = untreated enzyme | P33261 | activation factor at 5 µM;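 active = activation factor of at least 2 at 5 µM in the primary screen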;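 also: 0 = wells with 2.5 mM tranylcypromine and 1 = vehicle-only wells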
The depositor's hits bear a star.

SMILES | PLAP activator | CYP2C9 activ | CYP2C9 inhib | CYP2C19 inh | CYP2C19 activ
N#Cc1nc(COc2cccc(Cl)c2)oc1N1CCN(c2ccccc2)CC1 | 1 | 0.4 | 57.0* | 49.5 | 0.5
Cc1cnn(-c2ccc3nnc(-c4ccc(Cl)cc4)n3n2)c1 | 0.9 | 0.7 | 27.9 | 19.3 | 0.8
Cc1cc(NC(=O)C2COc3ccccc3O2)no1 (stereo not given) | 0.9 | 0.6 | 38.4 | 60.6* | 0.4
Cc1ccc(N(C(=O)c2ccc(Br)o2)C2C=CS(=O)(=O)C2)cc1 (stereo not given) | 0.8 | 0.9 | 8.2 | 34.8 | 0.7
Cc1cnc(NC(=O)CSc2nc3ccccc3s2)s1 | 1.2 | 1 | 0.7 | 23.7 | 0.8
COc1ccc2cc(CN(Cc3cccnc3)S(=O)(=O)c3ccccc3)c(=O)[nH]c2c1 | 1.6 | 0.5 | 49.0 | 43.1 | 0.6
CCC1(CC)Cc2ccccc2C(CC(=O)N2CCOCC2)=N1 | 1.1 | 0.9 | 11.5 | 30.9 | 0.7
Cn1c(/C(C#N)=C(\O)CN2CCN(Cc3ccccc3)CC2)nc2ccccc21 | 2.5* | 0.8 | 16.7 | 24.2 | 0.8
COc1ccccc1CNC(=O)C1=C(C)C(=O)OC12CCC(C)CC2 (stereo not given) | 1.4 | 0.3 | 72.1* | 97.9* | 0
NCCCN1CCOCC1 | 1 | 1 | -2.9 | 4.8 | 1
Cc1nc(SCC(=O)Nc2ccc(C)c(F)c2)c2oc3ccccc3c2n1 | 0.9 | 0.1 | 93.0* | 79.4* | 0.2
CCCn1nnc(NC(=O)c2ccc(Br)cc2)n1 | 1 | 0.9 | 14.8 | 55.8* | 0.4
CCn1cc(C(=O)N2CCN(c3ccccn3)CC2)c2cc(OC)c(OC)cc2c1=O | 1.7 | 0.4 | 60.5* | 12.4 | 0.9
Fc1ccccc1Cn1nnc2c(-n3ccnc3)ncnc21 | 0.9 | 0.1 | 90.6* | 98.7* | 0
CCN(CC)c1cccc(OC2=NS(=O)(=O)c3ccccc32)c1 | 1.2 | 1.3 | -25.5 | 1.8 | 1
CCOC(=O)C1CCN(C(=S)Nc2cc(OC)c(OC)cc2C(=O)OC)CC1 | 1.8 | 0.8 | 17.9 | 99.6* | 0
O=C(CCC(=O)Nc1ccc(Oc2ccccc2)cc1)NCCO | 1.1 | 0.9 | 9.1 | 8.4 | 0.9
CCCn1c(C)cc(=O)c2cc(NC(=O)c3ccccn3)ccc21 | 1 | 1.1 | -10.3 | -4.6 | 1
O=C(CN1C(=O)C2C3C=CC(C3)C2C1=O)NCCN1CCCc2ccccc21 (stereo not given) | 0.9 | 1.2 | -17.6 | 9.1 | 0.9
COC(=O)C(C(=O)Nc1ccccc1C)C1CCCC1 (stereo not given) | 0.8 | 0.9 | 8.9 | 63.7* | 0.4
CCOC(=O)CC(=O)CSc1nc(C)cc(C)c1C#N | 1 | 0.7 | 33.9 | 69.8* | 0.3
CCCCCc1c(C)nc(Nc2ccccc2)[nH]c1=O | 1.1 | 0.9 | 11.7 | 42.0 | 0.6
CC1CCCCN1C(=O)CSc1nnc(-c2ccc(Cl)s2)o1 (stereo not given) | 1.2 | 0.4 | 56.2* | 95.0* | 0.1
CCOC(NC(=O)c1ccccc1)C(NC(=O)c1ccccc1)OCC (stereo not given) | 1 | 0.8 | 16.0 | 53.0* | 0.5
Cc1ccc(C)c(-n2nnnc2SCC(=O)Nc2cccc(-c3nnc4n3CCCCC4)c2)c1 | 0.8 | 0.6 | 42.4 | 18.3 | 0.8
SMILES | PLAP activator | CYP2C9 activ | CYP2C9 inhib | CYP2C19 inh | CYP2C19 activ
CC(=O)N(C)C1=C(N2CCOCC2)C(=O)c2ccccc2C1=O | 0.9 | 1.1 | -6.5 | -5.1 | 1.1
CCCn1nnc(NC(=S)NC(=O)CC)n1 | 0.9 | 0.9 | 7.9 | 70.8* | 0.3
Cc1cc(C)n(-c2nc3ccccc3c(=O)n2OCC(=O)Nc2c(C)cccc2C)n1 | 1.3 | 0.5 | 51.6* | 11.1 | 0.9
CCN(CC)c1ccc(C2C(C(=O)OCCOC)=C(C)NC3=C2C(=O)CCC3)cc1 (stereo not given) | 1.4 | 0.6 | 36.8 | 44.9 | 0.6
C/C(=N\OCC(=O)N/N=C/c1ccccc1O)c1cccs1 | 1.7 | 1.4 | -40.7 | 48.2 | 0.5
COc1cc(C)c(S(=O)(=O)N2CCCC2)cc1C | 1 | 1.5 | -45.8 | 88.3* | 0.1
O=C(Nc1ccc(-c2nnc(-c3ccco3)o2)cc1)C(c1ccccc1)c1ccccc1 | 0.8 | 0.3 | 72.3* | -20.2 | 1.2
Cc1cccc(-c2noc(CCCOc3ccc(Cl)cc3Cl)n2)c1 | 0.5 | 0.6 | 39.1 | 29.9 | 0.7
Cc1ccc2cc(CCNC(=O)c3ccc4c(c3)OCO4)c(=O)[nH]c2c1C | 1 | 0.4 | 59.8* | 0.3 | 1
COC(=O)C1=C(C)NC(C)=C(C(=O)OC)C1c1ccccc1OCc1c(C)no[n+]1[O-] | 1.3 | 0.1 | 89.2* | 70.6* | 0.3
C=CCn1c(SCC(=O)Nc2cc(C)on2)nc2sc3c(c2c1=O)CCCC3 | 0.9 | 1.1 | -13.7 | -15.1 | 1.2
Cc1cc(C)n(-c2ccc(C(=O)NC(C)C)cc2)n1 | 1 | 1 | -4.9 | -2.9 | 1
CC1=C(C(=O)N2CCCCCC2)C2(CCC(C)CC2)OC1=O (stereo not given) | 1.1 | 0.9 | 7.0 | 42.3 | 0.6
CNc1oc(Cc2ccccc2)nc1S(=O)(=O)c1ccc(Cl)cc1 | 0.6 | 0.8 | 22.4 | 49.9 | 0.5
O=C1c2ccccc2C(=O)N1CNc1ccccc1 | 1.2 | 1 | 3.3 | -3.5 | 1
COC(=O)C1=CN(C)C=C(C(=O)OC)C1c1ccc(O)c(OC)c1 | 1.2 | 1 | -3.5 | -6.6 | 1.1
O=C1/C(=C/c2cccnc2)Oc2cc(OS(=O)(=O)c3ccc(Cl)cc3)ccc21 | 1.4 | 0.5 | 50.5* | 26.0 | 0.7
CCn1c(-c2ccc(C)cc2)n[nH]c1=S | 0.7 | 0.7 | 32.1 | 45.0 | 0.6
O=C(c1cc(-c2ccccn2)nc2ccc(Br)cc12)N1CCc2ccccc2C1 | 1.4 | 0.1 | 88.7* | 87.1* | 0.1
Cn1cccc1Cc1nnc(SCC(=O)N2CCc3ccccc32)n1CCc1ccccc1 | 1.5 | 0.7 | 31.9 | 9.9 | 0.9
CCCCN1C2=NCCCN2c2ccccc21 | 0.8 | 1.1 | -6.2 | -11.5 | 1.1
CCOc1ccccc1NC(=O)C1CCCN(C(=O)NCc2ccccc2)C1 (stereo not given) | 0.9 | 1.8 | -77.8 | 50.8* | 0.5
O=C(Nc1ccc(OC(F)(F)F)cc1)c1n[nH]c(Cn2cncn2)n1 | 0.9 | 0.8 | 22.7 | 32.2 | 0.7
Cc1cc(C(C)c2ccccc2)c(O)c(CN2CCOCC2)c1C (stereo not given) | 1.4 | 0.8 | 23.7 | 21.8 | 0.8
CN1CCN(c2oc(-c3ccco3)nc2S(=O)(=O)c2ccccc2)CC1 | 1.2 | 0.7 | 28.8 | 4.3 | 1
SMILES | PLAP activator | CYP2C9 activ | CYP2C9 inhib | CYP2C19 inh | CYP2C19 activ
Cc1cc(NC(=O)c2cc3ccccc3o2)cc(C)c1OCC(=O)N1CCOCC1 | 1.5 | 0.5 | 47.6 | 18.6 | 0.8
Cc1noc(C)c1COc1cccc(C(=O)Nc2ccc(C#N)cc2)c1 | 1 | 0.7 | 25.7 | 5.0 | 0.9
CCCCc1ccc(NC(=O)COCC)cc1 | 1 | 0.7 | 25.6 | 39.2 | 0.6
CC(=O)NCCc1nc2ccccc2n1Cc1ccccc1 | 1.5 | 0.8 | 16.9 | 58.9* | 0.4
Cc1ccc(NC2=C(N3CCOCC3)C(=O)c3ccccc3C2=O)cc1 | 1.1 | 0.4 | 56.9* | 43.6 | 0.6
NC(=O)C1CCN(c2nnnn2-c2ccccc2)CC1 | 1 | 0.9 | 9.8 | 41.8 | 0.6

Screening data (PubChem BioAssay)
